Measured values published in ChEMBL document CHEMBL1157539, “Thousands of chemical starting points for antimalarial lead identification” (Nature, 2010).

Experiments:
Plasmodium falciparum [1] = test: GSK_TCMDC: Inhibition of Plasmodium falciparum 3D7 in whole red blood cells, using parasite LDH activity as an index of growth. Test compounds present at 2uM; assay type: functional
Plasmodium falciparum [2] = test: GSK_TCMDC: Inhibition of Plasmodium falciparum Dd2 in whole red blood cells, using parasite LDH activity as an index of growth. Test compounds present at 2uM; assay type: functional

Row | SMILES | Inhibition (Plasmodium falciparum [1]) [%] | Inhibition (Plasmodium falciparum [2]) [%]
1 | Nc1nc(N)c(-c2ccccc2)c(=O)[nH]1 | 83 | 0
2 | CCN(CC)CCCC(C)Nc1c2ccc(Cl)cc2nc2ccc(OC)cc12.Cl.O (stereo not drawn) | 100 | 100
3 | CC(C)n1c(C(C)(C)C)cc2c3c(N)nc(N)nc3ccc21 | 100 | 99
4 | CCCCN(CCCC)CCCN(CCCN(CCCC)CCCC)c1cc(C)nc(Nc2ccc(Cl)cc2)n1.O=C(O)C(=O)O | 100 | 99
5 | COc1ccc(Cc2c(Cl)nc3nc(N)nc(N)c3c2C)cc1 | 94 | 3
6 | Nc1nc(N)c2c(ccc3c2cnn3Cc2cccnc2)n1 | 95 | 96
7 | Nc1nc(N)c2c(ccc3c2ccn3Cc2ccc3c(c2)OCO3)n1 | 100 | 95
8 | CCN(c1ccc(O)c(CN2CCCCC2)c1)c1ccc([N+](=O)[O-])cn1.Cl | 94 | 64
9 | CCCCCCCN(Cc1ccc(OC(C)(C)C(=O)OCC)cc1)C(=O)Cc1ccc(F)cc1F | 93 | 95
10 | Nc1nc(N)c2c(ccc3[nH]c(-c4ccccc4Cl)nc32)n1 | 100 | 100
11 | Cc1nc(C)c(-c2ccc(Oc3cc(Cl)cc(Cl)c3)cc2)c(O)c1Br | 96 | 97
12 | Cc1nc(NCc2ccccc2)cc(Nc2cc(NCc3ccccc3)nc(C)n2)n1 | 90 | 32
13 | CC(C)Cn1cc2c(ccc3nc(N)nc(N)c32)n1 | 97 | 2
14 | CCN(Cc1cccc2ccccc12)c1ccc2nc(N)nc(N)c2c1.Cl | 100 | 100
